Experimental data reported in PubChem BioAssay (NCATS).
Values joined by “and” are separate entries in the source; they are usually repeats but may differ in a detail not shown here. Equal values may be shown once. Records with an inconclusive call do not appear. Active and inactive are the calls of the source. Unless noted, calls follow the shape of the dose curve; as a rule, active = well fitted curve in the direction sought with a large enough effect; inconclusive = small, poorly fitted or top-dose-only effect, or another doubt; inactive = no such curve, though single readings can be large; an effect the other way counts as inactive or inconclusive.

What was measured:
[1] = Cell Viability - HepG2 (AID 433; calls by dose curve;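 also: potency is read from the fitted curve at half-maximal effect; potency for ATP loss meaning cytotoxicity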); details: qHTS
Outline: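 Cytotoxicity is scored as loss of intracellular ATP in HepG2 cells exposed to compounds for 40 h. Concentration-response curves, normalized to DMSO and 100 uM tamoxifen, give AC50 values.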

[2] = Cell Viability - MRC5 (AID 434; calls by dose curve;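 also: potency is read from the fitted curve at half-maximal effect; potency reflects cytotoxicity seen as loss of intracellular ATP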); details: MRC5 lung fibroblast viability, qHTS
Outline: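 MRC5 normal human lung fibroblasts, 1500 cells/well, exposed to compound for 40 hr at 37 C. Cellular ATP was read by CellTiter-Glo luminescence; data normalized to DMSO and 100 uM tamoxifen, with AC50 from Hill fits.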

[3] = molecular target: Mitogen-activated protein kinase 10 (Mus musculus) (UniProt Q61831); experiment: JNK3 AlphaScreen Assay (AID 530; active = well fitted curve in either direction with a large enough effect, not every such curve was filed as active;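 also: kinase came from lysate of stimulated human HepG2 cells; signal reports phosphorylation of biotinylated GST-cJun 1-79 at Ser73 with 10 µM ATP; % is scaled to controls: 0 for no effect and ±100 for the full control effect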); details: JNK3 lysate, c-Jun phosphorylation; series mostly up to 57.1 µM
Outline: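 qHTS format: compounds tested as titrations against IL-1beta/TNF-alpha-activated HepG2 lysate JNK3 with biotin-GST-cJun substrate and 10 uM ATP at room temperature. Loss of anti-phospho-cJun AlphaScreen signal indicates inhibition.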

[4] = Cell Viability - HUV-EC-C (AID 542); details: HUV-EC-C endothelial cell viability, qHTS; series mostly up to 92.2 µM; also: % is scaled to controls: 0 for no effect and ±100 for the full control effect; nearly all actives have a fitted effect of over 35% in size
Outline: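 HUV-EC-C normal human vascular endothelial cells, 1000 cells/well, pre-incubated 5 hr at 37 °C, then exposed to compounds for 40 hr at 37 °C in complete medium. Viability measured as intracellular ATP by CellTiter-Glo luminescence; AC50 from Hill fits.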

[5] = Cell Viability - SH-SY5Y (AID 544); details: SH-SY5Y neuroblastoma cell viability; viability change, negative = cytotoxic: at 92.2 µM (top of the series); also: nearly all actives have a fitted effect of over 55% in size
Outline: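 Human neuroblastoma SH-SY5Y cells (1500/well) in complete medium were exposed to compounds for 40 hr at 37 °C; intracellular ATP was then quantified by CellTiter-Glo luminescence after 20 min at room temperature. AC50 came from Hill-equation concentration-response fits.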

[6] = Cell Viability - Renal Proximal Tubule (AID 545); details: renal proximal tubule cells viability; at 91.7 µM (top of the series), primary cells of rat origin unless noted; also: nearly all actives have a fitted effect of over 40% in size
Outline: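 Cytotoxicity is scored as a concentration-dependent drop in cellular ATP in primary rat renal proximal tubule cells exposed for 40 hr. AC50 derives from Hill modelling.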

[7] = Cell Viability - Mesenchymal (AID 546); details: mesenchymal cells viability, qHTS; series mostly up to 91.7 µM;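 also: cells exposed to compound for 40 hours before reading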
Outline: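 Human kidney mesenchymal cells from normal renal glomeruli, 1000 cells/well, rested 5 hr at 37 °C, then treated 40 hr at 37 °C in complete medium. Cellular ATP read by CellTiter-Glo luminescence; AC50 from Hill-equation fits.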

[8] = Cellular Toxicity (caspase-3) HUV-EC-C (AID 656); details: HUV-EC-C cells, caspase-3 activation (apoptosis), vehicle = 0, 100 µM tamoxifen = 100%; series mostly up to 92.2 µM
Outline: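 Read-out: luminescence proportional to caspase 3/7 activity, measured 20 min after adding Caspase-Glo 3/7 reagent. Cells (HUV-EC-C) had received compound for 16 hr at 37°C. Increases relative to DMSO and 100 uM tamoxifen gave concentration-response AC50 values.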

[9] = Cellular Toxicity (caspase-3) SHSY5Y (AID 657); details: SH-SY5Y caspase-3 activation, DMSO zero, 10 µM staurosporine = 100%; series mostly up to 91.7 µM
Outline: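 Cells plated and incubated 5 h at 37 °C, dosed over a concentration range, incubated 16 h, then given Caspase-Glo 3/7 reagent for 1 h at room temperature before luminescence reading. Staurosporine (10 uM) defined full stimulation.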

[10] = Cellular Toxicity (caspase-3) MRC-5 (AID 659); details: MRC-5 cells, luminescence, normalized: DMSO 0%, 10 µM staurosporine 100%; series mostly up to 91.7 µM
Outline: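 MRC-5 human normal lung fibroblasts, 1500 cells/well, treated 16 h at 37 °C in complete medium. Caspase 3/7 measured by Caspase-Glo luminescence after 1 h at room temperature. Normalized to DMSO and 10 uM staurosporine; AC50 from Hill fit.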

[11] = Cellular Toxicity (caspase-3) Mesangial (AID 660); details: mesangial cells, normalized: DMSO 0%, 100 µM tamoxifen 100%; series mostly up to 91.7 µM;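 also: cells exposed to compound for 16 h before the caspase read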
Outline: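 Human renal glomerular mesangial cells (1000/well) were treated with compounds for 16 h at 37 °C in complete medium, then caspase 3/7 activity was read by Caspase-Glo luminescence. Data were normalized to DMSO and 100 uM tamoxifen; AC50 from Hill fits.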

[12] = Cell Viability - LYMP1-002 - Assay at 16 hr (AID 948); details: LYMP1-002 lymphoblastoid cell viability; series mostly up to 92.2 µM;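 also: 0% = DMSO alone and full effect = 92 µM tetraoctylammonium bromide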
Outline: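 Acute cytotoxicity is scored as a concentration-dependent fall in intracellular ATP in a human lymphoblastoid line (LYMP1-002) after 16 hr compound exposure at 37 C, measured by luciferase luminescence.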

[13] = MultiTox-Fluor Cytotoxicity Assay - LYMP1-003 - Dead Cells (AID 961); details: LYMP1-003 lymphoblastoid cells, dead-cell protease fluorescence; series mostly up to 92.2 µM;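 also: 0% = DMSO and 100% = tetraoctylammonium bromide; nearly all actives have a fitted effect of over 70% in size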
Outline: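 LYMP1-003 human lymphoblastoid cells (2500/well) exposed to compound 16 h at 37 C in complete medium; dead-cell protease read with bis-AAF-R110 fluorescence (Ex/Em 485/520) after 60 min at room temperature. Normalized to DMSO and 15 uM tetraoctylammonium bromide; AC50 from Hill fit.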

[14] = Cell Viability - LYMP1-003 - Assay at 24 hr (AID 963); details: LYMP1-003 lymphoblastoid cell viability; series mostly up to 92.2 µM;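 also: plate controls were DMSO only for no effect and tetraoctylammonium bromide positive control for full effect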
Outline: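 Human lymphoblastoid LYMP1-003 cells (2500/well) were rested 5 hr at 37 C, then exposed to compounds in complete medium for 24 hr at 37 C. Cellular ATP was quantified by CellTiter-Glo luminescence, and AC50 values came from Hill fits of concentration-response data.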

[15] = Cell Viability - LYMP2-015 (AID 971); details: LYMP2-015 lymphoblastoid cell viability; series mostly up to 92.2 µM;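 also: 0% = DMSO only and full effect = 92 µM tetraoctylammonium bromide; nearly all actives have a fitted effect of over 55% in size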
Outline: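 Human lymphoblastoid cells (2500/well) in complete medium were preincubated 5 hr at 37 C, then compound-treated 24 hr at 37 C. Intracellular ATP was read by CellTiter-Glo luminescence after 30 min at room temperature; AC50 came from Hill-equation concentration-response fits.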

[16] = Cell Viability - LYMP2-025 (AID 976); details: LYMP2-025 lymphoblastoid cell viability; series mostly up to 92.2 µM;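 also: plate controls were DMSO only for no effect and tetraoctylammonium bromide control for full effect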
Outline: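 Human lymphoblastoid LYMP2-025 cells (2500/well) were pre-incubated 5 hr at 37 C, then treated with compounds for 24 hr at 37 C in complete medium. Viability was read as intracellular ATP by CellTiter-Glo luminescence; AC50 from Hill fits.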

[17] = qHTS Assay for Identification of Small Molecule Inducers of Hypoxia Response (AID 2120; active = well fitted curve in the direction sought with a large enough effect in the signal ratio, with a control signal flat, not every such curve was filed as active; the % refers to the signal ratio; also: 0% is about no effect); details: hypoxia response reporter cells, beta-lactamase ratio readout; series mostly up to 104 µM
Outline: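 HRE-beta-lactamase reporter in CellSensor HRE-bla ME-180 cells, 2500 cells/well in Opti-MEM with 0.5% dialyzed FBS; compounds tested as titration series, 17 h at 37 degrees C. CCF4 substrate 2.5 h at room temperature; AC50 from 460/530 nm ratio.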

[18] = qHTS assay for small molecule agonists of the antioxidant response element (ARE) signaling pathway measured by Nrf2-dependant transcriptional activity - cell viability counter screen (AID 720653; active = well fitted curve in the direction sought with a large enough effect in the repeat runs; an effect the other way counts as inactive or inconclusive; also: % is scaled to controls: 0 for no effect and ±100 for the full control effect); details: ARE-bla HepG2 viability, CellTiter-Glo ATP luminescence, 16 h; active compounds read low
Outline: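 ARE-bla HepG2 cells treated with compounds for 16 h at 37C; this counter screen measures viability as intracellular ATP by CellTiter-Glo luminescence after 30 min at room temperature.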

[19] = qHTS assay for cell viability of HEK293 cells (AID 743288); details: ATP luminescence (CellTiter-Glo), 18 h; max response: active compounds read low; also: % is scaled to controls: 0 for no effect and ±100 for the full control effect; nearly all actives have a fitted effect of over 50% in size
Outline: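 The Tox21 protocol used parental HEK293 cells treated for 18 h at 37 C with compounds delivered by pintool; ATP-coupled luminescence after 30 min at room temperature gave viability.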

[20] = qHTS assay for cell viability of the p53RE-bla HCT-116 cell line (AID 743292); details: p53RE-bla HCT-116 viability, ATP luminescence, 16 h; series mostly up to 95 µM; also: % is scaled to controls: 0 for no effect and ±100 for the full control effect; nearly all actives have a fitted effect of over 55% in size
Outline: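 In this qHTS counter-screen, metabolically competent p53RE-bla HCT-116 cells were counted via their ATP content. Compounds were applied for 16 h at 37 C and luciferase-coupled luminescence was measured.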

Brc1ccccc1
inactive: Potency [1] > 92 µM | Potency [2] > 92 µM | outcome [3] | Potency [4] | Potency [5] | activity change, negative = cytotoxicity [6] -2.95% | outcome [7] | outcome [8] | outcome [9] | outcome [10] | outcome [11] | Potency [12] | Potency [13] | Potency [14] | Potency [15] | Potency [16] | outcome [17] | max response [18] -10.2% and 1.06% | max response [19] 3.06% and -4.67% | Potency [20]

C=C(C)C(=O)OCC1CO1 (stereo not given)
inactive: Potency [1] > 92 µM | Potency [2] > 92 µM | outcome [3] | Potency [4] | Potency [5] | activity change, negative = cytotoxicity [6] -4.58% | outcome [7] | outcome [8] | outcome [9] | outcome [10] | outcome [11] | Potency [12] | Potency [13] | Potency [14] | Potency [15] | Potency [16] | outcome [17] | max response [18] 1.28% | max response [19] 3.25% | Potency [20]

CN=C=S
inactive: Potency [1] > 92 µM | Potency [2] > 92 µM | outcome [3] | Potency [4] | Potency [5] | activity change, negative = cytotoxicity [6] -2.52% | outcome [7] | outcome [8] | outcome [9] | outcome [10] | outcome [11] | Potency [12] | Potency [13] | Potency [14] | Potency [15] | Potency [16] | outcome [17] | max response [18] 4% and -4.66% | max response [19] -4.04% and -6.57% | Potency [20]

OCC1CO1 (stereo not given)
inactive: Potency [1] > 92 µM | Potency [2] > 92 µM | outcome [3] | Potency [4] | Potency [5] | activity change, negative = cytotoxicity [6] 4.62% | outcome [7] | outcome [8] | outcome [9] | outcome [10] | outcome [11] | Potency [12] | Potency [13] | Potency [14] | Potency [15] | Potency [16] | outcome [17] | max response [18] -5.57% and 1.53% | max response [19] -3.99% and -2.83% | Potency [20]

C=C(Cl)Cl
inactive: Potency [1] > 92 µM | Potency [2] > 92 µM | outcome [3] | Potency [4] | Potency [5] | activity change, negative = cytotoxicity [6] -2.22% | outcome [7] | outcome [8] | outcome [9] | outcome [10] | outcome [11] | Potency [12] | Potency [13] | Potency [14] | Potency [15] | Potency [16] | outcome [17] | max response [18] -2.66% | max response [19] -0.763% | Potency [20]

O=C(Cl)/C=C/C(=O)Cl
inactive: Potency [1] > 92 µM | Potency [2] > 92 µM | outcome [3] | Potency [4] | Potency [5] | activity change, negative = cytotoxicity [6] 2.59% | outcome [7] | outcome [8] | outcome [9] | outcome [10] | outcome [11] | Potency [12] | Potency [13] | Potency [14] | Potency [15] | Potency [16] | outcome [17] | max response [18] 3.07% | max response [19] 1.49% | Potency [20]

Nc1ccccc1Cl
inactive: Potency [1] > 92 µM | Potency [2] > 92 µM | outcome [3] | Potency [4] | Potency [5] | activity change, negative = cytotoxicity [6] 6.03% | outcome [7] | outcome [8] | outcome [9] | outcome [10] | outcome [11] | Potency [12] | Potency [13] | Potency [14] | Potency [15] | Potency [16] | outcome [17] | max response [18] 8.24% | max response [19] -8.45% | Potency [20]

CC(C)(C)OOC(C)(C)C
inactive: Potency [1] > 92 µM | Potency [2] > 92 µM | outcome [3] | Potency [4] | Potency [5] | activity change, negative = cytotoxicity [6] -8.32% | outcome [7] | outcome [8] | outcome [9] | outcome [10] | outcome [11] | Potency [12] | Potency [13] | Potency [14] | Potency [15] | Potency [16] | outcome [17] | max response [18] -1.66% | max response [19] 1.9% | Potency [20]

CCC[CH2][Sn]([Cl])([Cl])[Cl]
inactive: Potency [1] > 92 µM | Potency [2] > 92 µM | outcome [3] | Potency [4] | Potency [5] | activity change, negative = cytotoxicity [6] -9.62% | outcome [7] | outcome [8] | outcome [9] | outcome [10] | outcome [11] | Potency [12] | Potency [13] | Potency [14] | Potency [15] | Potency [16] | outcome [17] | max response [18] -3.93% and 8.73% | max response [19] 9.1% and -10.4% | Potency [20]

CC(C)(c1ccccc1)c1ccc(O)cc1
inactive: Potency [1] > 92 µM | Potency [2] > 92 µM | outcome [3] | Potency [4] | Potency [5] | activity change, negative = cytotoxicity [6] -9.32% | outcome [7] | outcome [8] | outcome [9] | outcome [10] | outcome [11] | Potency [12] | Potency [13] | Potency [14] | Potency [15] | Potency [16] | outcome [17] | max response [18] 9.52% and -12.4% | max response [19] -13.3% and 1.83% | Potency [20]

Cc1ccc2ccccc2c1
inactive: Potency [1] > 92 µM | Potency [2] > 92 µM | outcome [3] | Potency [4] | Potency [5] | activity change, negative = cytotoxicity [6] -15.4% | outcome [7] | outcome [8] | outcome [9] | outcome [10] | outcome [11] | Potency [12] | Potency [13] | Potency [14] | Potency [15] | Potency [16] | outcome [17] | max response [18] -3.38% | max response [19] 2.28% | Potency [20]
